Pf apPOL inh – Pf-apPOL inhibitors, biochemical, fluorescence; Plasmodium falciparum apicoplast DNA polymerase (apPOL); Recombinant Pf-apPOL, molecular beacon fluorescence, 1.5 h; inhibition, % at 10 µM; 0.25% of 210,000 active
mHTT CaM bind – mutant huntingtin-calmodulin interaction inhibitors – biochemical, AlphaScreen, primary screen; 3.6% of 190,000 active; AlphaScreen His-mHTT/GST-CaM binding, luminescence; inhibition, % at 15 µM;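 also: 0% = both proteins with DMSO and 100% = one protein alone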
An asterisk follows results filed as active; . = not tested or not shown. Shown are actives, neighbours in structure and some others; about 3.5% of the full set was active somewhere. Rule as the data show it: active = inhibition above about 50%; inactive = the rest.

SMILES	Pf apPOL inh	mHTT CaM bind
CSc1n[nH]c(NC(=O)c2cccs2)c1-c1ccccn1	0.7	.
COc1ccc(C2CC(c3ccco3)=Nc3ccccc3S2)cc1OC (stereo unspecified)	-2.3	46.0
NC1=NC(c2ccc(Cl)cc2)=CC(c2ccc(F)cc2)S1 (stereo unspecified)	.	67.5*
O=C(c1csc(-c2ccncc2)n1)N1CCC(N2CCCCC2)CC1	-2.0	-10.9
COc1cccc(CC(=O)N2CCc3c(c(C(=O)NCc4ccc(F)cc4)nn3C)C2)c1	-5.2	69.0*
Cc1cccc(-n2nc3c(c2NC(=O)/C=C/c2ccccc2)CS(=O)(=O)C3)c1C	-1.9	10.0
COc1ccc(Oc2nc3c(c(=O)n(Cc4ccccc4)c(=O)n3C)n2C)cc1	65.1*	18.0
Cc1ccc(-c2nc3ncccn3c2Nc2c(C)cccc2C)o1	-6.4	10.0
Cc1ccc(SCCN2CCN(CCc3ccccc3)CCC2=O)cc1	-2.5	33.9
O=C1Nc2ccc(Br)cc2/C1=C/c1ccco1	-5.0	72.0*
Cc1ccc(C(=O)N2CCN(c3cccc(Cl)c3)CC2)cc1	-6.3	23.2
COc1ccc(C(=O)N2CCc3c(nc4cc(-c5ccccc5)[nH]n4c3=O)C2)c(OC)n1	-0.6	56.3*
N#Cc1c(-c2ccco2)cc(-c2cccs2)[nH]c1=O	83.1*	.
COC(=O)C1CN(Cc2ccc(C)cc2)CCS(=O)(=O)N1Cc1cn(Cc2ccc(F)cc2)nn1 (stereo unspecified)	-6.6	3.0
CCOc1cc(/C=C(\C#N)c2[nH]nc(N)c2C#N)ccc1O	-5.7	72.8*
Cc1ccc(N=Cc2cc3ccccc3[nH]c2=O)cc1	-0.9	57.0*
COc1ccc(N2CCN(CC(O)COc3ccc(Cl)cc3C)CC2)cc1 (stereo unspecified)	-1.8	76.1*
Cc1cc(C)nc(SCc2nnc(SCC=Cc3ccccc3)n2C)n1	-13.3	-3.4
CC(C)Cn1c(=O)c(C(=O)N2CCC(C)CC2)nc2cccnc21	-1.7	1.6
Clc1nc(NCc2ccco2)nc(Oc2ccccc2)n1	-5.4	53.0*
N#CC(=Cc1[nH]c2ccccc2c1O)C(N)=NC1CCCCC1	0.0	92.0*
CC(C)c1ccc(OCC(O)CN2CCN(c3ccc(F)cc3)CC2)cc1 (stereo unspecified)	-3.9	38.8
O=C(c1cccc(Cl)c1)N1CCC(=O)N([C@H](COCc2cccc(Cl)c2)Cc2ccccc2)CC1	-6.4	100.0*
Cc1ccsc1C(=O)N1CCCN(C2CCN(Cc3ccc(F)cc3)C2=O)CC1 (stereo unspecified)	8.3	64.1*
CC1CCCCN1c1nc(Cl)nc(N2CCCCC2C)n1 (stereo unspecified)	8.0	100.0*
SMILES	Pf apPOL inh	mHTT CaM bind
CC(=O)N(c1ccc2oc3c(c2c1)CCCC3)S(=O)(=O)c1ccc(C)cc1C	-1.6	1.0
COc1ccc(C2C=C(c3ccc(Br)s3)Nc3ncnn32)cc1OC (stereo unspecified)	-6.0	57.0*
COc1ccc(C2=CC(c3ccccc3)n3nc(CCCO)nc3N2)cc1 (stereo unspecified)	-18.5	17.0
Cc1cc(NC(=O)c2ccccc2)cc(NC(=O)c2ccccc2)c1C	51.8*	-2.3
CNC(=O)C1CN(C(=O)c2cc(OC)c(OC)c(OC)c2)CC12CCCC2 (stereo unspecified)	-0.4	-7.5
Cc1cccc(C(=O)Nc2c3c(nn2-c2ccccc2C)CS(=O)(=O)C3)c1	-0.7	0.0
COc1cc(CN2CCCC2c2cc(C(C)C)on2)ccc1O (stereo unspecified)	-2.0	6.7
COc1cccc(C2Oc3c(OC)cccc3C3CC(c4cccs4)=NN32)c1 (stereo unspecified)	-16.6	42.0
CN(C)CC(O)Cn1c2ccc(Cl)cc2c2cc(Cl)ccc21 (stereo unspecified)	26.1	60.1*
O=[N+]([O-])c1ccc(F)c(N=Cc2ccc([N+](=O)[O-])o2)c1	.	44.4
COc1cccc(CN2C[C@@]34CC[C@@H](C[C@@H]3S2(=O)=O)O4)c1	-4.0	-4.5
C=CCN1C(=O)C(O)(CC(=O)c2ccc(C)cc2C)c2ccccc21 (stereo unspecified)	-1.8	60.0*
Cc1cccc(CN(C)CCN(C)C)c1	-4.4	-9.4
COCCn1cc2c3c(cccc31)CN(C(=O)c1cc(Cl)ccc1OC)CC2	0.5	70.8*
Cc1ccc(Nc2cc(C)c(O)c(C)c2)cc1	-4.7	83.6*
COc1ccc([C@H]2C[C@H](O)[C@@H](n3cc(C4CC4)nn3)CN2Cc2cccs2)cc1	1.9	94.0*
CC(C)(C)OC(=O)N1CCN(C(=O)C=CC(=O)O)CC1	-3.2	.
Cc1cccc(Oc2cc(NC(=O)Cn3cnc([N+](=O)[O-])n3)cc([N+](=O)[O-])c2)c1	4.0	57.0*
CCn1cc2c(c1-c1ccc(OC)cc1)c(=O)n(C)c(=O)n2C	54.1*	3.0
O=C(NCc1csc(-c2ccccc2)n1)C1CCN(C(=O)Nc2cccc(F)c2)CC1	-1.8	-5.8
O=[N+]([O-])c1cccc(-c2nc(S(=O)(=O)c3ccccc3)c(N3CCCCC3)o2)c1	-0.2	4.0
Cc1c(C(=O)Nc2ccc3c(c2)OCO3)sc2ncn(Cc3cccc(F)c3)c(=O)c12	-8.3	5.0
Cc1nnc(NS(=O)(=O)Cc2ccccc2)s1	55.6*	1.1
CCCCNC(=O)c1cn2c(n1)CCC(c1ccccc1C)C2 (stereo unspecified)	-2.2	10.7
O=C(CSc1cccc2cccnc12)c1ccc(F)cc1	-7.5	5.0
SMILES	Pf apPOL inh	mHTT CaM bind
Cc1ccc(S(=O)(=O)N2CCCC(C)(C(=O)NCc3ccc(F)cc3)C2)cc1C (stereo unspecified)	-0.9	89.1*
Cn1nc(C(=O)NCc2ccccc2)c2c1CCN(C(=O)c1ccc(Cl)cc1)C2	-3.3	-0.2
COc1cc(/C=C2/C(=O)N(c3ccccc3)N=C2C)cc([N+](=O)[O-])c1O	1.3	57.0*
O=C(NC1CCCCCC1)c1ccc(-c2cncnc2)nc1	4.5	-4.2
Cc1cc(C(=O)NCc2cc(-c3cc4ccccc4o3)on2)c(C)o1	-2.7	8.8
COc1ccc(C(=O)Nc2ccc(N3CCOCC3)cc2)cc1	-3.4	5.1
CC1CCC(NC(=O)CNc2ccccc2-c2nc3ccccc3[nH]c2=O)CC1 (stereo unspecified)	-8.2	-13.0
Cc1cc(C)c(NC(=O)Nc2ccc(Cl)cc2)c(C)c1	-3.7	-4.1
c1ccc(C2=NC(c3ccccc3)(c3ccccc3)c3ccccc3N2)cc1	.	61.2*
Cc1cc(C2(c3ccc(O)c(C)c3)C(=O)N(Cc3ccccc3)c3ccccc32)ccc1O	-7.8	94.7*
COc1ccc(C2CC(c3ccccc3)Nc3nnnn32)cc1 (stereo unspecified)	1.7	-0.6
Cc1ccc(-n2cc(C(=O)NC3CCCCC3)c3ccccc3c2=O)cc1C	17.7	13.0
O=C(c1cc2sccc2n1Cc1ccccc1F)N1CCOCC1	-3.6	5.6
O=C(c1c(F)cccc1F)N1CCN(c2ccc(Cl)c(Cl)c2)CC1	3.0	18.6
O=C(c1ccc(OCC2CCCN2C(=O)c2ccc(Cl)cc2)cc1)N1CCOCC1 (stereo unspecified)	11.3	2.1
COc1ccc2c(=O)c3c(oc2c1)C(=O)N(CCCN(C)C)C3c1ccc(C(C)(C)C)cc1 (stereo unspecified)	-13.3	36.2
Cc1cc(C)c(S(=O)(=O)N=C2C=CC(=O)C=C2)cc1C	5.9	30.0
COc1ccc(NC(=O)CCCOc2ccc(Cl)cc2Cl)c(N(O)O)c1	1.4	16.0

Screening results as filed in PubChem BioAssay.
